# Measured values from the supplement of paper PMC6555819.
# System: LXRa homodimer (NR concentration 270 nM)
# Test: PBM binding z-score (relative to random genomic background probes); higher = stronger binding; sequences stand for … in GC…GCGATTGACAGCGTAGAATGAAGG
# Method in brief: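 Custom Agilent 4×180K protein-binding microarrays carried double-stranded probes, each with a 34-nt variable region. These regions held direct-repeat seeds, single-nucleotide variants, half-site ablations and random human genomic background sequences. Ligand-free nuclear receptor dimers were incubated on the arrays for 1 h, antibodies against each partner (one per run) detected binding, and scanned fluorescence was regression-normalized. Binding z-scores take the random background probes as reference.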
row,Sequence,PBM binding z-score
1,CCATGTAGGTTAAGGGGGTCATTCAGTTTGAAAG,3.76
2,TCGATTAGGTTACGGGGGCATTCAGGGATGAAGA,1.5
3,CCGAGTAGGTTACGAGGGGGCATTCTGTGCGAAT,1.77
4,TCGACTAGGTTACGGGGGCATTCAGGGATGAAGA,1.01
5,TCGAGTACGTTACGGGGGCATTCAGGGATGAAGA,-0.186
6,TTGAGTAGGTTACGGGGGCATTCAGGGATGAAGA,1.18
7,TCGAGTAGGTTCCGGGGGCATTCAGGGATGAAGA,0.316
8,CCGGGTAGGTTACGAGGGGGCATTCAGTGCGAAT,1.5
9,CTATGTAGGTTAAGGGGGTCACTCAGTTTGAAAG,1.65
10,CTATGTAGGTTAAGGGGGTCATTCTGTTTGAAAG,2.88
11,CTATGTAAGTTAAGGGGGTCATTCAGTTTGAAAG,2.4
12,CTATGCAGGTTAAGGGGGTCATTCAGTTTGAAAG,3
13,CCGAGTAGGTTACGAGGGGGTATTCAGTGCGAAT,0.455
14,TCGAGGAGGTTACGGGGGCATTCAGGGATGAAGA,0.868
15,CTATGTAGGTTGAGGGGGTCATTCAGTTTGAAAG,2
16,CCGAGTAGGTTACAAGGGGGCATTCAGTGCGAAT,2.35
17,CTACGTAGGTTAAGGGGGTCATTCAGTTTGAAAG,2.48
18,CCGAGTAGGTTACGAGGCGGCATTCAGTGCGAAT,-0.363
19,CCGAGTAGGTTATGAGGGGGCATTCAGTGCGAAT,1.95
20,TCGAGTCGGTTACGGGGGCATTCAGGGATGAAGA,0.317

row,Sequence,PBM binding z-score
1,TCGAGTAGGTTACGGGGGGATTCAGGGATGAAGA,1.21
2,CCGAGTAGGTTACGATGGGGCATTCAGTGCGAAT,-0.148
3,TCGAGTAGGTTACCGGGGCATTCAGGGATGAAGA,-0.39
4,TCGAGTAGGTTACGGGGGCAGTCAGGGATGAAGA,0.393
5,TCGAGTAGGTTGCGGGGGCATTCAGGGATGAAGA,0.68
6,CTATGTAGGTTAAGGGGGTCGTTCAGTTTGAAAG,0.932
7,CCGAGTGGGTTACGAGGGGGCATTCAGTGCGAAT,0.977
8,CTATTTAGGTTAAGGGGGTCATTCAGTTTGAAAG,2.76
9,CCGAGTAGGTTACGAAGGGGCATTCAGTGCGAAT,-0.15
10,TCGAGTAGGTTACGGGGGCATTCCGGGATGAAGA,0.0862
11,TCGAGTAGGTTAAGGGGGCATTCAGGGATGAAGA,1.01
12,CTATATAGGTTAAGGGGGTCATTCAGTTTGAAAG,2.95
13,CTATGTAGGTTAAGGGGGGCATTCAGTTTGAAAG,1.74
14,CCGAGTAGGTTAGGAGGGGGCATTCAGTGCGAAT,1.19
15,TCGAGTAGGCTACGGGGGCATTCAGGGATGAAGA,-0.259
16,CTATGTAGGGTAAGGGGGTCATTCAGTTTGAAAG,2.41
17,CTATGTAGGTTATGGGGGTCATTCAGTTTGAAAG,4.32
18,CTGTGTAGGTTAAGGGGGTCATTCAGTTTGAAAG,3.47
19,CCGAGTTGGTTACGAGGGGGCATTCAGTGCGAAT,1.21
